SARS PLP yeast = SARS-CoV PLP inhibition in yeast. hit rate 0.19% among 330,000. S. cerevisiae expressing SARS-CoV PLpro, growth rescue. Potency, µM (highest dose often 32.9 µM), usual class: activators; calls by dose curve; also: nearly all actives have a fitted effect of over 55% in size
AMA1-RON2 inh = AMA1-RON2 (P. falciparum) interaction inhibition | AlphaScreen AMA1-biotinylated RON2 peptide binding | Potency, µM (titrated, usually from 58.2 µM), most hits filed as inhibitors | hit rate 0.2% among 360,000 | AID 720542; also: nearly all actives have a fitted effect of over 45% in size
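AMA1 (3D7) with his tag at 25 nM final met compounds first, then biotinylated RON2 peptide at 25 nM; detection used donor plus acceptor beads, 10 µg/mL apiece, read by AlphaScreen after 30 min at room temperature.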
Pf growth 96h = P. falciparum growth inhibition at 96 hours | P. falciparum luciferase reporter growth, 96 h | Potency, µM (doses to about 28.7 µM), hits mostly inhibitors | hit rate 6.9% among 320,000 | AID 504834
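Plates of compound plus infected erythrocytes (2% hematocrit, 0.05% parasitemia final) incubate 96 hours, 37 C, 5% CO2. Detection reagent added; reduced luminescence from the parasites' luciferase reporter flags inhibition.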
Pf growth 48h = P. falciparum growth inhibition at 48 hours (one generation) | P. falciparum luciferase growth in erythrocytes, 48 h | Potency, µM (series often up to 28.7 µM), most hits filed as inhibitors | hit rate 5.9% among 310,000 | AID 504832
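Firefly luciferase activity from engineered P. falciparum reports growth; inhibitors lower the luminescent signal. Cultures contained 2% hematocrit erythrocytes at 0.1% final parasitemia.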
Each line names hits and unclear results; the compound was inactive in the other large screens. The list is not random: actives were taken first. Their share in the collection is about 9.4%. Unless noted, calls follow the shape of the dose curve; as a rule, active = well fitted curve in the direction sought with a large enough effect; inconclusive = small, poorly fitted or top-dose-only effect, or another doubt; inactive = no such curve, though single readings can be large; an effect the other way counts as inactive or inconclusive.

O=C(NCCCN1CCOCC1)c1onc(CSc2nc3ccccc3[nH]2)c1C(=O)NCCCN1CCOCC1	none
O=C(NCP(=O)(Oc1ccccc1)Oc1ccccc1)OCc1ccccc1	none (no result: SARS PLP yeast, Pf growth 96h, Pf growth 48h)
COc1ccc(Cn2c(SCc3ccccc3C)nc3cc(OC)c(OC)cc3c2=N)cc1	Pf growth 96h 1.65µM, Pf growth 48h 5.86µM (no result: AMA1-RON2 inh)
Cc1ccc(NS(=O)(=O)c2ccc3c(c2)oc(=O)n3C)cc1	Pf growth 96h 2.6µM
Cn1c(=O)oc2cc(S(=O)(=O)Nc3ccc4c(c3)OCCO4)ccc21	Pf growth 48h inconclusive (no result: SARS PLP yeast)
C[C@H]1COc2c(N3CCN(C)CC3)c(F)cc3c(=O)c(C(=O)O)cn1c23	none (no result: Pf growth 96h, Pf growth 48h)
O=C(O)c1cccc(NC2=C(n3nnc4ccccc43)C(=O)c3ccccc3C2=O)c1	Pf growth 96h 1.9µM, Pf growth 48h 5.2µM
CC(C)NC(=O)c1onc(CSc2nc3ccccc3[nH]2)c1C(=O)NC(C)C	none
O=C1C(Cc2ccccc2)SC(=Nc2ccccc2)N1c1ccccc1 (configuration not stated)	Pf growth 48h 13.1µM
O=C(Nc1ccc2nccnc2c1)Nc1ccccc1Cl	Pf growth 96h inconclusive, Pf growth 48h 8.3µM
CCOC(=O)C(CC(C)C)CP(=O)(O)CNC(=O)OCc1ccccc1 (configuration not stated)	Pf growth 96h 7.4µM
COc1ccc(NC(=O)Cn2c(=O)oc3cc(Cl)ccc32)c(OC)c1	Pf growth 96h inconclusive
Cn1c(=O)c2cc(S(=O)(=O)NC(C(=O)Nc3cccc(F)c3)c3ccccc3)ccc2n(C)c1=O (configuration not stated)	Pf growth 96h inconclusive (no result: Pf growth 48h)
COc1cccc(N2CCN(C(=O)C3CCC(=O)N(C4CCCCCC4)C3)CC2)c1 (configuration not stated)	Pf growth 96h inconclusive, Pf growth 48h 8.3µM
CC(=O)Oc1cc(C)c(OC(C)=O)c2ccccc12	Pf growth 96h 4.8µM, Pf growth 48h 6.7µM (no result: SARS PLP yeast, AMA1-RON2 inh)
CCC(C)(C)n1nnnc1C(c1cc2cc(C)ccc2[nH]c1=O)N1CCCC1 (configuration not stated)	Pf growth 96h 14.7µM
NC(=O)c1ccnc2c(O)cccc12	Pf growth 96h 12µM, Pf growth 48h inconclusive (no result: AMA1-RON2 inh)
Cc1nn(C)c(C(=O)NC2C3CC4CC(C3)CC2C4)c1Cl (configuration not stated)	none
Cc1ccc(NS(=O)(=O)c2ccc3c(c2)oc(=O)n3C)cc1C	none
Cc1cc(SCC(=O)OCC(=O)NCC2CCCO2)c(C)cc1Br (configuration not stated)	none
CCOC(=O)c1c(-c2ccccc2)csc1NC(=O)C(C)NCc1ccco1 (configuration not stated)	Pf growth 96h 13µM, Pf growth 48h inconclusive
CC(C)Nc1nc(NC(C)C)nc(N(C)C(N)=O)n1	Pf growth 96h 12µM
COc1ccc(Cl)cc1NC(=O)CN1CCN(S(=O)(=O)c2ccc(F)cc2)CC1	Pf growth 48h 3.7µM
CCC1C(=O)CC(c2ccco2)NC1c1ccco1 (configuration not stated)	none
Nc1nc(Nc2cccc(Cl)c2)nc(NCCO)c1[N+](=O)[O-]	Pf growth 96h inconclusive
Nc1nc2n(n1)C(c1ccccc1Cl)CC(c1ccc(F)cc1)N2 (configuration not stated)	Pf growth 96h 1.65µM (no result: Pf growth 48h)
COc1ccc(N2CCN(CCNC(=O)C3CC(=O)N(C4CCCC4)C3)CC2)cc1 (configuration not stated)	Pf growth 96h 1.9µM
COc1ccc(N(CC(=O)N2CCN(c3ccccc3)CC2)S(=O)(=O)c2ccccc2)cc1	none (no result: SARS PLP yeast, Pf growth 96h, Pf growth 48h)
NC(=O)NC(=O)Nc1ccccc1Cl	Pf growth 96h 10µM
O=C(CSc1nnc(COc2ccccc2)o1)c1ccccc1	none (no result: Pf growth 48h)
CC(=O)Nc1sc(N/N=C\c2ccccc2Cl)nc1-c1cccs1	Pf growth 96h inconclusive, Pf growth 48h inconclusive
CCOC(=O)c1nnn(-c2nonc2N)c1-c1ccc(C)cc1	Pf growth 48h 15µM
CCC(C)(C)n1nnnc1C(c1cc2cc(C)cc(C)c2[nH]c1=O)N1CCN(C(=O)c2ccco2)CC1 (configuration not stated)	Pf growth 96h 1.65µM, Pf growth 48h inconclusive
Cc1c([N+](=O)[O-])c(C(=O)NC2CCCC2)nn1C	none
O=c1ccc(-c2ccc(S(=O)(=O)NCC3CCN(Cc4ccccc4F)CC3)s2)n[nH]1	SARS PLP yeast inconclusive, Pf growth 96h 2.9µM, Pf growth 48h inconclusive
CCOc1ccc(-c2c(C(=O)N/N=C/c3cccs3)nnn2-c2nonc2N)cc1	none
COc1ccccc1NC(=O)CN1CCN(CC(=O)Nc2cc(C)ccc2OC)CC1	Pf growth 48h inconclusive
NN=C1c2ccccc2C(=O)C1C(=O)C(c1ccccc1)c1ccccc1 (configuration not stated)	none (no result: SARS PLP yeast, Pf growth 96h, Pf growth 48h)
COc1cccc(C2CC(c3c(Cl)cccc3Cl)n3nc(N)nc3N2)c1 (configuration not stated)	Pf growth 96h 13.1µM, Pf growth 48h inconclusive
Cc1ccc(C2C=NN(c3ccccc3)C2=O)cc1 (configuration not stated)	Pf growth 96h inconclusive, Pf growth 48h 6.6µM
Cc1ccc(C2CC(c3ccccc3Cl)n3nc(N)nc3N2)cc1 (configuration not stated)	none (no result: Pf growth 48h)
Cc1ccc(CNC(=O)C2CC(c3ccc([N+](=O)[O-])cc3)=NO2)cc1 (configuration not stated)	none
COc1ccc(OC)c(C2C(C(=O)c3ccc(C)o3)=C(O)C(=O)N2CCCN2CCOCC2)c1 (configuration not stated)	none (no result: SARS PLP yeast, Pf growth 96h, Pf growth 48h)
COCCCn1c(SCCc2ccccc2)nc2cc(OC)c(OC)cc2c1=N	Pf growth 96h 9.28µM, Pf growth 48h 11.7µM
CC(=O)Nc1sc(N/N=C/c2ccccc2F)nc1-c1ccc(C)cc1	Pf growth 96h inconclusive, Pf growth 48h 8.3µM
COc1cccc(C2CC(c3c(F)cccc3Cl)n3nc(N)nc3N2)c1 (configuration not stated)	Pf growth 48h inconclusive
CCSc1nc2cc(OC)c(OC)cc2c(=O)n1CCc1ccccc1	Pf growth 96h inconclusive (no result: Pf growth 48h)
Cc1ccc(C(=O)N/C(=C\c2ccco2)C(=O)NCCCn2ccnc2)cc1C	AMA1-RON2 inh 16.8µM
CCOC(=O)Oc1ccc2oc(=O)cc(C)c2c1	none

Compound activity (PubChem BioAssay)
